From PubChem BioAssay
Activity calls are given as the source filed them.

Legend:
[1] = target: Albumin (Bos taurus) (UniProt P02769); assay: compounds binding labelled BSA control protein – biochemical, small-molecule microarray, Alexa647 label, 635/667 nm fluorescence, artefact control for SMM control protein annotation, profiling panel (AID 1118); conditions: BSA-A647 binding, fluorescence 635 nm, higher = more signal;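 note: score merges 667 nm emission intensity and signal-to-noise per printed compound spot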
[2] = probe aXIP binding to arrayed compounds – biochemical, NeuroSMM set, 635/667 nm fluorescence, primary screen (AID 1119); conditions: small-molecule microarray, higher = more signal, called active from +8 up or from −8 down;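 note: probe is the protein aXip251-270 applied at 1 µg/mL to compound-printed slides; binding of probe to printed compounds measured as 667 nm fluorescence plus signal to noise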
[3] = probe aNOTCH3 binding on compound microarray – biochemical, small-molecule microarray, 635/667 nm fluorescence, primary screen (AID 1120); conditions: higher = more signal;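 note: probe is a biotin-tagged antibody raised against NOTCH3 rather than NOTCH3 protein; score merges spot fluorescence near 667 nm with spot signal to noise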
[4] = probe aNOTCH2 binding on compound microarray – biochemical, small-molecule microarray, 635/667 nm fluorescence, primary screen (AID 1121); conditions: higher = more signal;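 note: score merges feature fluorescence read at 667 nm with its signal to noise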
[5] = target: Carbonic anhydrase 2 (Homo sapiens) (UniProt P00918); assay: compounds binding carbonic anhydrase 2 – biochemical, small-molecule microarray, Alexa647-labelled CAII, profiling panel (AID 1122); conditions: CAII-A647 binding fluorescence, higher = more signal
[6] = COS7 lysate on small-molecule microarray, probe aHis, 635 nm (AID 1123); conditions: COS7 cell lysate, fluorescence, higher = more signal;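 note: z-score combines 667nm fluorescence intensity with signal-to-noise per printed compound spot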
[7] = probe aLAP1 signal on lysate-treated microarray – cell lysate, small-molecule microarray, COS7 lysate, primary screen (AID 1124); conditions: probe aLAP1, fluorescence, higher = more signal;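 note: lysate comes from COS7 cells expressing LAP1 and is applied at 0.3 µg/mL; score merges spot fluorescence near 667 nm with signal-to-noise over triplicate slides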
[8] = system: Sam68 (KHDRBS1); assay: compounds binding KHDRBS1 protein – biochemical, small-molecule microarray, 635 nm fluorescence, primary screen (AID 1125); conditions: higher = more signal;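 note: score merges 667 nm channel intensity with signal to noise over triplicate slides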
[9] = system: Chordin-like protein 2 (CHRDL2); assay: compounds binding chordin-like 2 – biochemical, small-molecule microarray, 635 nm fluorescence, primary screen (AID 1126); conditions: fluorescence 635 nm, higher = more signal;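 note: printed compound slides probed with Chrdl2 protein at 4 µg/mL for 1 h at 4 C; score merges 667 nm emission intensity with signal to noise over three replicate slides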
[10] = target: Concanavalin-A (Canavalia ensiformis) (UniProt P02866); assay: compounds binding concanavalin A lectin – biochemical, small-molecule microarray, Alexa647 label, 635 nm, artefact control for SMM control protein annotation, primary screen (AID 1127); conditions: ConA-A647 binding fluorescence, higher = more signal;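 note: z combines 667 nm emission intensity with signal-to-noise across three replicate slides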
[11] = compounds binding Alexa647 anti-His antibody – biochemical, small-molecule microarray, 635 nm fluorescence, artefact control for SMM control protein annotation, primary screen (AID 1128); conditions: higher = more signal;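 note: score merges feature fluorescence with signal-to-noise for each printed compound spot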
[12] = system: Human papillomavirus type 1a E7 protein (residues 1-88); assay: HPV1a E7 small-molecule binders, primary screen, biochemical, small-molecule microarray, residues 1-88, 635 nm (AID 1129); conditions: small-molecule microarray binding, fluorescence 635 nm; higher = more signal
[13] = target: Focal adhesion kinase 1 (Homo sapiens) (UniProt Q05397); assay: PTK2 protein binding on printed compound slides – biochemical, small-molecule microarray, 635/667 nm fluorescence, BSA, DTT, primary screen (AID 1130); conditions: 635 nm fluorescence, higher = more signal;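 note: composite of spot emission at 667 nm and signal to noise over triplicate slides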
[14] = system: Fibrinogen (Alexa647-labelled); assay: Alexa647-fibrinogen binding to printed small molecules – biochemical, small-molecule microarray, 635/667 nm fluorescence, artefact control for SMM control-protein annotation, profiling panel (AID 1131); conditions: fibrinogen-A647 binding fluorescence, higher = more signal;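 note: z-score merges 667 nm fluorescence with per-spot signal-to-noise over triplicate slides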
[15] = target: Follistatin (Homo sapiens) (UniProt P19883); assay: FST protein binding to printed compounds – biochemical, small-molecule microarray, 635/667 nm fluorescence, primary screen (AID 1132); conditions: 635 nm fluorescence, higher = more signal
[16] = target: Fibroblast growth factor 2 (Homo sapiens) (UniProt P09038); assay: basic fibroblast growth factor binding to printed compounds – biochemical, small-molecule microarray, 635/667 nm fluorescence, primary screen (AID 1133); conditions: FGF2, fluorescence 635/667, higher = more signal
[17] = JC-1 mitochondrial potential readout, lung cancer cells – cell-based, A549, JC-1 fluorescence, basal, 24 h, 100 nL, profiling panel (AID 1138); conditions: higher = more signal;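 note: A549 lung adenocarcinoma cells under basal conditions with no added stimulus; test concentration not given here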
[18] = system: Lefty1; assay: Lefty1 protein binding to printed compounds – biochemical, small-molecule microarray, 635/667 nm fluorescence, primary screen (AID 1139); conditions: fluorescence 635/667, higher = more signal
[19] = system: wheat germ agglutinin (Triticum aestivum), Alexa647-labelled; assay: Alexa647-WGA lectin binding to printed small molecules – biochemical, small-molecule microarray, 635/667 nm fluorescence, artefact control for SMM control-protein annotation, profiling panel (AID 1140); conditions: WGA-A647 binding, 635 nm fluorescence, higher = more signal;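 note: score merges 667 nm feature emission with signal to noise over triplicate slides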
[20] = target: Luciferin 4-monooxygenase (Photinus pyralis) (UniProt P08659); assay: inhibition of purified Photinus pyralis luciferase – biochemical, luminescence, purified enzyme, 2006 set, primary screen (AID 1141); conditions: purified firefly luciferase, SteadyGlo luminescence, 30 min; higher = more signal, called active from +8 up or from −8 down;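 note: cell-free assay with purified firefly luciferase at 100 ng per well in PBS; test concentration not given here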
Chain of Luciferin 4-monooxygenase (Photinus pyralis) (P08659 whole entry, looked up): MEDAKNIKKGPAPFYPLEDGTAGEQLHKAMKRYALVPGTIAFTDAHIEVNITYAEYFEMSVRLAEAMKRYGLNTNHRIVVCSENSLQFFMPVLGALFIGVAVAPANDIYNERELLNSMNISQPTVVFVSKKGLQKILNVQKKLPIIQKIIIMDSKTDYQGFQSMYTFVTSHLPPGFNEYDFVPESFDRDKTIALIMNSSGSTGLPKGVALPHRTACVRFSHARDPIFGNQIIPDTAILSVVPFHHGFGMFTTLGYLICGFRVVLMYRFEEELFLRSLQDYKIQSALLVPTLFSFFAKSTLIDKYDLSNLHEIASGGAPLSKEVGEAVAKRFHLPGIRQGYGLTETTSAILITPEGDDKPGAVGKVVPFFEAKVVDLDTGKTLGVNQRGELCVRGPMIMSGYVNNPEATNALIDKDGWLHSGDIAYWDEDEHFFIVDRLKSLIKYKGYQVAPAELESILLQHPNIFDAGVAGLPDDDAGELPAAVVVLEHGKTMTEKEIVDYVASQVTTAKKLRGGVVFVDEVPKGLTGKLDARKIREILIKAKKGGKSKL

Chain of Fibroblast growth factor 2 (Homo sapiens) (P09038 whole entry, looked up): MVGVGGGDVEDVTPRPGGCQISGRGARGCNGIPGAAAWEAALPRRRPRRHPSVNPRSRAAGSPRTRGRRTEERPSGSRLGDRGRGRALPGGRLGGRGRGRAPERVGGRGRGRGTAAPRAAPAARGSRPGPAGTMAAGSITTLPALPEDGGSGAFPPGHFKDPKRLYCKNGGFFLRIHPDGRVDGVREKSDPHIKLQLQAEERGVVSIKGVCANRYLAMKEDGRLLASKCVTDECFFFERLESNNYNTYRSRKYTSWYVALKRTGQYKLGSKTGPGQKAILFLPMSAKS
Chain of Focal adhesion kinase 1 (Homo sapiens) (Q05397 whole entry, looked up): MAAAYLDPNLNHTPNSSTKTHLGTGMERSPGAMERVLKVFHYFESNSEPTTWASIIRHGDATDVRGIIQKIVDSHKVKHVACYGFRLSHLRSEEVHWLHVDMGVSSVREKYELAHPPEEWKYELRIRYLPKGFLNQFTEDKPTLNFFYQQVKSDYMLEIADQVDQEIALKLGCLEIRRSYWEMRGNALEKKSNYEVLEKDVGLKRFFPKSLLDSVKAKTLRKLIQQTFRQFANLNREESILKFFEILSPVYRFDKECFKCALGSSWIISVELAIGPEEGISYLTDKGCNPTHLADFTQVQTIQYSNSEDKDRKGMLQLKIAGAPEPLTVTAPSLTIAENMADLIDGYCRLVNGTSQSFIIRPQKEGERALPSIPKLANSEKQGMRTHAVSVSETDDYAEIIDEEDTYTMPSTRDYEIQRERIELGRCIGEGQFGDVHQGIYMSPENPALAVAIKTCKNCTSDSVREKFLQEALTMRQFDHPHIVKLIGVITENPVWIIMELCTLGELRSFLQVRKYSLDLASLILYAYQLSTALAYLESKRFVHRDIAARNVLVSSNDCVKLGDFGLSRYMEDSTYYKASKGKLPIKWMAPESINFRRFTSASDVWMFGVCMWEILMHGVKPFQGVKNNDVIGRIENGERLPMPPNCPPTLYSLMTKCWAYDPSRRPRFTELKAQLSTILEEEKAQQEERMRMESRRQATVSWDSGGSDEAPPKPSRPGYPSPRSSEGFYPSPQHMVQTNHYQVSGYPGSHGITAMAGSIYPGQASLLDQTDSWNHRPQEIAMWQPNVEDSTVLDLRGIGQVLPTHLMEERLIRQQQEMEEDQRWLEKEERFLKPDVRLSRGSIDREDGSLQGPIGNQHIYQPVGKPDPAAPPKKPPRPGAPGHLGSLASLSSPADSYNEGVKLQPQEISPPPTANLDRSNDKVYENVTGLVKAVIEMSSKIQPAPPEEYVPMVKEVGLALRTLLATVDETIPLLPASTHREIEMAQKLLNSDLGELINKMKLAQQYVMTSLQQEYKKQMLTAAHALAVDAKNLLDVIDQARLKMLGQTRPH
Chain of Follistatin (Homo sapiens) (P19883 whole entry, looked up): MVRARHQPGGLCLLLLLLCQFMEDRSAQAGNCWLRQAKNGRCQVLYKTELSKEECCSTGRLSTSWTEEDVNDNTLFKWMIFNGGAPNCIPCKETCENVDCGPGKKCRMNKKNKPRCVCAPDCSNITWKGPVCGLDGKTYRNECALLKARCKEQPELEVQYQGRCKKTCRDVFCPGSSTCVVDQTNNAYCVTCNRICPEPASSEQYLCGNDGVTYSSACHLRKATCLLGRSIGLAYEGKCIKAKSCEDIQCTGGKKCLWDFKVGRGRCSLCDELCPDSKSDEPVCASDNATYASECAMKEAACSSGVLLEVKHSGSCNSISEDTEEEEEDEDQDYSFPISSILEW
Chain of Albumin (Bos taurus) (P02769 whole entry, looked up): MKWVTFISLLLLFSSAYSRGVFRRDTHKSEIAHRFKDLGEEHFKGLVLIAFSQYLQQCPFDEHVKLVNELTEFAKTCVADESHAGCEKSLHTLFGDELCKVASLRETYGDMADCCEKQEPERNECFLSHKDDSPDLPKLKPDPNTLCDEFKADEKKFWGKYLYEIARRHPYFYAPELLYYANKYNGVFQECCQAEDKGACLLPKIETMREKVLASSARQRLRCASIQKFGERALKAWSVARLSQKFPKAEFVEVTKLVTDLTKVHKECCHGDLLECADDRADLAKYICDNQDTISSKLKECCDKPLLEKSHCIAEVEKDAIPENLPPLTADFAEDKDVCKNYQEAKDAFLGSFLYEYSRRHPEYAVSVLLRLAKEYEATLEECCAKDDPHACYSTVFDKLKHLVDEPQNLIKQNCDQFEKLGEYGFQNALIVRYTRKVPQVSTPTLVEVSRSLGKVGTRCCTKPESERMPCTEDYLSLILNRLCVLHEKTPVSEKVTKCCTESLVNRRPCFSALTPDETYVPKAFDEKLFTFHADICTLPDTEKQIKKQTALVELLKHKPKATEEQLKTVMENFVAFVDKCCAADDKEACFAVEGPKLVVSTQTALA
Chain of Concanavalin-A (Canavalia ensiformis) (P02866 whole entry, looked up): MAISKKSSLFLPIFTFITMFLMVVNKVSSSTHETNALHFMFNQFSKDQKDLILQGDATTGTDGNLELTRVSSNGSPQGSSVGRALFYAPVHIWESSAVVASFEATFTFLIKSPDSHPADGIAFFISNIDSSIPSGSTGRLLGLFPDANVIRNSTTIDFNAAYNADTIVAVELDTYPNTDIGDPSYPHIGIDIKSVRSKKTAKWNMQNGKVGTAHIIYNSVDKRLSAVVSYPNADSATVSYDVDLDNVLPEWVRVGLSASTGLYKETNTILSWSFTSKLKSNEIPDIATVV

## COCCOC(=O)N1C(=O)[C@@]2(c3ccccc31)[C@H](C(=O)Nc1nc3ccccc3s1)[C@H]1C(=O)O[C@H](c3ccccc3)[C@H](c3ccccc3)N1[C@@H]2c1ccc(O)cc1
[1]
  composite z-score: 0.794
[2]
  composite Z-score: -0.706 (inactive)
[3]
  composite z-score: 0.288
[4]
  composite z-score: -0.0551
[5]
  composite z-score: 0.435
[6]
  composite z-score: 0.903
[7]
  composite z-score: 0.418
[8]
  composite z-score: 1.3
[9]
  composite z-score: 0.318
[10]
  composite z-score: 1.21
[11]
  composite z-score: 1.68
[12]
  composite z-score: 1.2
[13]
  composite z-score: 0.261
[14]
  composite z-score: 0.976
[15]
  composite z-score: 1.32
[16]
  composite z-score: 1.06
[17]
  z-score: -2.31
[18]
  composite z-score: 0.983
[19]
  composite z-score: 1.16
[20]
  z-score: -2.88 (inactive)

## CCOC(=O)C[C@H]1[C@H](OC(=O)c2ccc(-c3ccccc3)cc2)[C@@H](NC(=O)C2CCCCC2)c2cc(OCCCO)ccc2N1C(=O)c1ccc2ccccc2n1
[1]
  composite z-score: 0.821
[2]
  composite Z-score: -0.0871 (inactive)
[3]
  composite z-score: 0.0179
[4]
  composite z-score: 0.0055
[5]
  composite z-score: -0.252
[6]
  composite z-score: 0.915
[7]
  composite z-score: 0.243
[8]
  composite z-score: 1.3
[9]
  composite z-score: -0.625
[10]
  composite z-score: 0.814
[11]
  composite z-score: 0.549
[12]
  composite z-score: 1.14
[13]
  composite z-score: 0.347
[14]
  composite z-score: 0.433
[15]
  composite z-score: 0.349
[16]
  composite z-score: -0.243
[17]
  z-score: 1.14
[18]
  composite z-score: 0.0309
[19]
  composite z-score: 0.388
[20]
  z-score: -0.784 (inactive)

## CCCCCN1CC=CC23O[C@@H]4/C=C\CCC(C)OC(=O)C4[C@H]2C(=O)N(CCCO)[C@@H]3C1=O (stereo not given in full)
[1]
  composite z-score: -1.27
[2]
  composite Z-score: 0.58 (inactive)
[3]
  composite z-score: -0.357
[4]
  composite z-score: -0.161
[5]
  composite z-score: 0.97
[6]
  composite z-score: 0.1
[7]
  composite z-score: 1.62
[8]
  composite z-score: -0.237
[9]
  composite z-score: -1.15
[10]
  composite z-score: -0.521
[11]
  composite z-score: -1.7
[12]
  composite z-score: -0.719
[13]
  composite z-score: -0.249
[14]
  composite z-score: -1.63
[15]
  composite z-score: -1.3
[16]
  composite z-score: -0.965
[17]
  z-score: 0.684
[18]
  composite z-score: -1.2
[19]
  composite z-score: -1.08
[20]
  z-score: -0.637 (inactive)

## C=C(COC)/C(=C/C[C@H](OC(C)=O)c1ccc(CO)o1)c1cnc2ccccc2c1
[1]
  composite z-score: 0.15
[2]
  composite Z-score: 0.837 (inactive)
[3]
  composite z-score: 0.116
[4]
  composite z-score: -0.11
[5]
  composite z-score: 0.969
[6]
  composite z-score: 1.25
[7]
  composite z-score: -0.105
[8]
  composite z-score: 1.29
[9]
  composite z-score: 1.14
[10]
  composite z-score: 1.09
[11]
  composite z-score: 1.28
[12]
  composite z-score: 1.17
[13]
  composite z-score: 0.284
[14]
  composite z-score: -0.0185
[15]
  composite z-score: 1.42
[16]
  composite z-score: 1.31
[17]
  z-score: 0.861
[18]
  composite z-score: 1.58
[19]
  composite z-score: 1.35
[20]
  z-score: -2.1 (inactive)

## CN1C=C(C(=O)OCCS(C)(=O)=O)C(C(=O)OCCS(C)(=O)=O)=CC(CCCO)=CC1c1cccs1 (stereo not given)
[1]
  composite z-score: -0.945
[2]
  composite Z-score: 1.4 (inactive)
[3]
  composite z-score: -0.132
[4]
  composite z-score: -0.0837
[5]
  composite z-score: -0.167
[6]
  composite z-score: -0.12
[7]
  composite z-score: 0.0548
[8]
  composite z-score: 1.13
[9]
  composite z-score: 0.443
[10]
  composite z-score: -0.508
[11]
  composite z-score: 0.478
[12]
  composite z-score: 0.77
[13]
  composite z-score: 0.275
[14]
  composite z-score: -0.463
[15]
  composite z-score: 0.775
[16]
  composite z-score: 0.371
[17]
  z-score: 3.12
[18]
  composite z-score: 1.07
[19]
  composite z-score: -0.485
[20]
  z-score: -1.52 (inactive)

## CCCCC(=C=CC[C@H](O)c1cccc(OCCO)c1)CCO
[1]
  composite z-score: 0.15
[2]
  composite Z-score: -0.434 (inactive)
[3]
  composite z-score: -0.0699
[4]
  composite z-score: -0.162
[5]
  composite z-score: 0.681
[6]
  composite z-score: 0.24
[7]
  composite z-score: 0.133
[8]
  composite z-score: -0.319
[9]
  composite z-score: -0.361
[10]
  composite z-score: -0.245
[11]
  composite z-score: 0.0233
[12]
  composite z-score: -0.282
[13]
  composite z-score: 0.44
[14]
  composite z-score: -0.644
[15]
  composite z-score: 0.455
[16]
  composite z-score: 0.287
[17]
  z-score: 1.97
[18]
  composite z-score: -0.103
[19]
  composite z-score: -0.602
[20]
  z-score: -0.835 (inactive)

## CC(C)C[C@@H]1NC(=O)[C@@H]2C[C@H](C(=O)NCCCCCNC(=O)CS)[C@H](c3cccc(OCCO)c3)N2C1=O
[1]
  composite z-score: -1.16
[2]
  composite Z-score: 0.262 (inactive)
[3]
  composite z-score: 0.0469
[4]
  composite z-score: -0.0624
[5]
  composite z-score: 0.588
[6]
  composite z-score: 1.47
[7]
  composite z-score: -0.383
[8]
  composite z-score: 1.31
[9]
  composite z-score: 0.767
[10]
  composite z-score: 1.18
[11]
  composite z-score: 2.82
[12]
  composite z-score: 1.18
[13]
  composite z-score: 1.35
[14]
  composite z-score: 0.837
[15]
  composite z-score: 1.38
[16]
  composite z-score: 1.3
[17]
  z-score: -0.018
[18]
  composite z-score: 1.13
[19]
  composite z-score: 1.23
[20]
  z-score: -2.15 (inactive)

## CC(C)N1C(=O)c2ccccc2[C@@H](C(=O)NCc2ccccc2)[C@@H]1c1ccc(CO)cc1
[1]
  composite z-score: -2.18
[2]
  composite Z-score: 0.335 (inactive)
[3]
  composite z-score: -0.27
[4]
  composite z-score: -0.162
[5]
  composite z-score: 0.741
[6]
  composite z-score: 1.51
[7]
  composite z-score: 0.409
[8]
  composite z-score: 0.0504
[9]
  composite z-score: -0.184
[10]
  composite z-score: -1.07
[11]
  composite z-score: -1.36
[12]
  composite z-score: 0.369
[13]
  composite z-score: 0.427
[14]
  composite z-score: -1.22
[15]
  composite z-score: 0.815
[16]
  composite z-score: 0.82
[17]
  z-score: 1.64
[18]
  composite z-score: -1.28
[19]
  composite z-score: -1.51
[20]
  z-score: -0.886 (inactive)

## C/C=C/[C@@H](CCn1cc(CCO[Si](C(C)C)(C(C)C)C(C)C)nn1)[Si](C)(C)c1ccc(OC)cc1
[1]
  composite z-score: -1.72
[2]
  composite Z-score: -0.535 (inactive)
[3]
  composite z-score: -0.337
[4]
  composite z-score: -0.234
[5]
  composite z-score: -0.609
[6]
  composite z-score: -0.49
[7]
  composite z-score: -0.0321
[8]
  composite z-score: -1.07
[9]
  composite z-score: -1.8
[10]
  composite z-score: -2.84
[11]
  composite z-score: -0.588
[12]
  composite z-score: -0.668
[13]
  composite z-score: -0.168
[14]
  composite z-score: -1.56
[15]
  composite z-score: -2.11
[16]
  composite z-score: -0.888
[17]
  z-score: 4.63
[18]
  composite z-score: -1.16
[19]
  composite z-score: -2.08
[20]
  z-score: -2.45 (inactive)
